We go through 40 compounds from PubChem BioAssay (Tox21).

Records with an inconclusive call do not appear. Calls of active or inactive are those of the source. Calls come from the whole dose curve; as a rule, active = well fitted inhibition curve with a large enough effect in the repeat runs; inconclusive = weak or mixed curves; inactive = no such curve, though single readings can be large or run the other way.
% is set by controls: 0 for no effect and ±100 for the full control effect; potency is the fitted concentration of half-maximal effect.

Cytochrome P450 2D6 (Homo sapiens), sequence (P10635 whole entry, looked up): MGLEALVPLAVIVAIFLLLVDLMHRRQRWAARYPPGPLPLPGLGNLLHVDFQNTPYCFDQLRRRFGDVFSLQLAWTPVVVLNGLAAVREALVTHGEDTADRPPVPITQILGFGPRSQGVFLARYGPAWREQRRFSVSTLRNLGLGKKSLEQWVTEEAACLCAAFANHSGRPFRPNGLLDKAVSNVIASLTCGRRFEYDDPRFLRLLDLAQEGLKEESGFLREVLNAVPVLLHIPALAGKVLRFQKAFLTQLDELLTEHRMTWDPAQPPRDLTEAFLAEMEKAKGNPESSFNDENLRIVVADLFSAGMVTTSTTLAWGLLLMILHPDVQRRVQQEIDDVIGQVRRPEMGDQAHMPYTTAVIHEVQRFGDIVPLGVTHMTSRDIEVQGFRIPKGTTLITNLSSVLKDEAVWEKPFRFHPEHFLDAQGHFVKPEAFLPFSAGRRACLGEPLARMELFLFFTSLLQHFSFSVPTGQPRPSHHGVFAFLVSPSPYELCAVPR

This test concerns the target Cytochrome P450 2D6 (Homo sapiens) (UniProt P10635). Nature of the test: Cytochrome P450 Family 2 Subfamily D Member 6 (CYP2D6) small molecule antagonists: luciferase reporter qHTS assay (AID 1671196). Note: nearly all actives have a fitted effect of over 50% in size. The settings on record: P450-Glo CYP2D6 enzyme assay, luciferin luminescence, 1 h; series mostly up to 115 µM; activity change, negative = inhibition: at the top concentration. An excerpt:
U.S. Tox21 Program National Center for Advancing Translational Sciences [NCATS] U.S. Environmental Protection Agency [EPA] National Institutes of Environmental Health Sciences [NIEHS] National Toxicology Program [NTP] U.S. Food and Drug Administration [FDA] Tox21 Assay Overview: Cytochrome P450 (CYP) enzymes are membrane-bound hemeproteins that play a key role in metabolism of drugs and xenobiotics. Evaluation of the effect of chemicals on CYP isozymes is useful to minimize the adverse drug reactions and toxicities in drug development process. Tox21 chemicals were tested for their effect on CYP enzyme activities by using P450-Glo (TM) screening systems (Promega Corporation, Madison, WI). These systems provide a luminescent method containing proluciferin substrates and are converted to luciferin products by CYP isozymes. The luciferin products formed are detected with a luciferin detection reagent, and the amount of light produced is proportional to CYP activity. P450-Glo (TM) CYP2D6 screening system (Catalog. No. V9890) was used to detect the compounds that interfere in CYP2D6 activity.
Tox21 Assay Protocol Summary: Two ul of enzyme-substrate mix was dispensed into medium binding white/solid 1536-well plates (Greiner Bio-One North America Inc., Monroe, NC) using a BioRaptr Flying Reagent Dispenser (FRD, Beckman Coulter, Brea, CA). […] The assay plates were incubated at room temperature for 10 min. Then 2 ul of NADPH regeneration solution was added to each well of the assay plates using an FRD and incubated at room temperature for 1 h. The reaction was stopped by adding 4 ul of detection reagent using an FRD and after 20 min incubation at room temperature the luminescence signal was measured using a ViewLux plate reader (Perkin Elmer, Shelton, CT). Data were expressed as relative luminescence units.
As to `CC1(C)[C@@H]2CC[C@@]1(C)[C@H](O)C2`, the “activity change, negative = inhibition” value was 0.0571% (inactive).
Still for that read-out and setting: for `Cc1ccnc(NS(=O)(=O)c2ccc(N)cc2)n1` the value was -19.1% [at 53 µM] (inactive).
The same measure, in the same setting: for `CN(C)C(=O)Oc1cccc([N+](C)(C)C)c1` the value was -2.43% [at 53 µM] (inactive); for `Nc1ccncc1N`, 0.0037% [at 53 µM] (inactive).
On the same count and under the same terms, for `O=C1CCCCCCCCCCCCCCO1` the value was 2.63% (inactive); for `Cc1ccc(C(=O)c2ccc(CC(=O)O)n2C)cc1`, -8.45% [at 53 µM] (inactive).
For the compound `CCC(C)(CCCC(C)C)OC(C)=O` (stereo not given), the “activity change, negative = inhibition” value is -2.09% (inactive).
On the same count and under the same terms, for `CCCCCC(=O)OCCc1ccccc1` the value was -12.3% (inactive); for `COCCOCC(OC)OC`, -7.5% [at 53 µM] (inactive); for `C[C@@H]1CCC[C@H](C)N1`, -9.52% [at 53 µM] (inactive).
Still for that read-out and setting: for `COC(=O)Nc1ccc(Cl)c(Cl)c1` the value was -16.3% (inactive).
Consider `CCC(=O)OCc1ccccc1`, for which the “activity change, negative = inhibition” value was -20.7% (inactive).
Same read-out and setting: for `O=C(CO)[C@@H](O)[C@H](O)[C@H](O)CO` the value was -36.5% (inactive).
Take `C[N+]1(CC2COC(c3ccccc3)(c3ccccc3)O2)CCCCC1` (stereo not given): the Potency was 1690 nM (active).
As to `CC1=NN(c2cc(S(=O)(=O)O)ccc2Cl)C(=O)C1N=Nc1ccccc1` (stereo not given), the “activity change, negative = inhibition” value was -1.34% (inactive).
The same measure, in the same setting: for `CC/C=C\CCOC(C)OCC` (stereo not given) the value was -4.36% [at 53 µM] (inactive); for `CO[Si](C)(OC)c1ccccc1`, -21.4% (inactive); for `OCCCCCO`, -0.01% (inactive).
Same read-out and setting: for `CCCCN1C=CN(C)C1` the value was -17.2% [at 23.6 µM] (inactive); for `CNC(=O)Nc1ccc(Cl)c(Cl)c1`, -21% (inactive).
Same read-out and setting: for `CC(=O)C1CCCCC1=O` (stereo not given) the value was -7.29% (inactive).
Turning to `CC(C)=CCC/C(C)=C/C#N`, the “activity change, negative = inhibition” value is 0.575% (inactive).
For `C1CCC2(CCCCO2)OC1`, the “activity change, negative = inhibition” value was -0.325% (inactive).
The same measure, in the same setting: for `CCCc1ncc(C[n+]2ccccc2C)c(N)n1` the value was -23.1% [at 53 µM] (inactive).
Still for that read-out and setting: for `Nc1ccn([C@@H]2O[C@H](CO)[C@@H](O)C2(F)F)c(=O)n1` the value was -3.27% [at 53 µM] (inactive); for `Cc1ncc(COP(=O)(O)O)c(C=O)c1O`, -11.5% [at 53 µM] (inactive); for `C=CCCC(=O)O`, -8.34% (inactive).
The same measure, in the same setting: for `CCCCOC(=O)CCC(C)=O` the value was -16.3% (inactive); for `CC(C)(N)C#N`, 2.91% (inactive); for `CC1=CCC(O)(C(C)C)CC1` (stereo not given), -5.64% (inactive).
Turning to `O=C(CO)[C@@H](O)[C@H](O)[C@@H](O)CO`, the “activity change, negative = inhibition” value was -1.47% [at 53 µM] (inactive).
Consider `NC(=O)Cc1cccc2ccccc12`, for which the “activity change, negative = inhibition” value is -8.2% (inactive).
As for `O=S(=O)(O)c1cccc2ccccc12`, the “activity change, negative = inhibition” value was -15.4% (inactive).
The same measure, in the same setting: for `CCCCCCCCN1CCCC1=O` the value was -17.1% (inactive); for `CCCC(C)C(=O)OCC` (stereo not given), -4.76% (inactive); for `CN(C)C(=O)Oc1ccc[n+](C)c1`, -0.813% [at 53 µM] (inactive).
On the same count and under the same terms, for `CCCCCCCCCCCCCCC(=O)O` the value was -24.9% (inactive); for `CC(=O)N[C@H]1[C@H]([C@H](O)[C@H](O)CO)OC(C(=O)O)=C[C@@H]1N=C(N)N`, -0.81% [at 53 µM] (inactive); for `CC12CCC(C(=O)C1=O)C2(C)C` (stereo not given), 0.544% (inactive).
The same measure, in the same setting: for `CC(=O)OCC(=O)[C@@]1(O)[C@H](C)C[C@H]2[C@@H]3CCC4=CC(=O)C=C[C@]4(C)[C@@]3(F)[C@@H](O)C[C@@]21C` the value was -1.08% [at 53 µM] (inactive).
